Results on 47 sequences are retold here after the supplement of paper PMC11417369.

± gives the standard deviation of the averaged measurements. Over roughly 25,000 sequences, “ln(normalized median fluorescence intensity)” has its median near 8.9; the highest 2% begin near 10. The list comes from a sample in which the highest values are over-represented; it also holds similar and randomly drawn sequences.

The test system of this test is PfAP2-LT AP2 domain (GST-tagged). Put plainly: gcPBM binding intensity (ln(normalized median fluorescence intensity)); higher = stronger DNA binding. The procedure, abridged:
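Probes on an Agilent 4 × 180k array were primer-extended, double-stranded and 36 bp long, taken from intergenic genomic regions, with negative controls added. GST-tagged P. falciparum DNA-binding domains from E. coli, about 25 μg on average, were applied to the array for 1 h in 1× PBS containing 1% milk, 0.2 mg/ml BSA, 0.5% salmon testes DNA and 0.03% Triton X-100. Binding intensity, obtained after Alexa488 anti-GST antibody detection and a 488 nm scan, is the highest Masliner-normalised natural-log median intensity across replicate spots of either probe orientation.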
“AAAAAAAACAGACACACACACAAATACATACACAAA [CACACA_site705]”: the “gcPBM binding intensity (ln)” value stood at 9.72 ± 0.31.
As to “TGCAAGGAAAAACACACACACACATAAATGTATATA [CACACA_site751]”, the “gcPBM binding intensity (ln)” value worked out at 9.79 ± 0.25.
In the case of “AAAAAAAAAACATACACACACATATAGATTTATATG [CACACA_site6847]” it was 9.31 ± 0.35; in that of “ATAAAATGAACAAACACACACACATATATATATATA [CACACA_site2402]”, 10.2 ± 0.13; in that of “TGGTAATACCCATACACACACACATACACATATATA [CACACA_site8877]”, 9.76 ± 0.32.
In the case of “ATGTATAATATTTTCACACACAAGAAAAAAGAAAAG [CACACA_site3591]” it was 9.27 ± 0.36; in that of “TAAACAGACATATAAACACACATACATACATACATA [CACACA_site7215]”, 9.41 ± 0.32.
Consider “AAAAAAAAAAAAAAAACACACACAACACCCATACCT [CACACA_site9208]”, for which the “gcPBM binding intensity (ln)” value worked out at 9.92 ± 0.14.
On to “CATATACACCAACACACACACACACCCACAAAAAAA [CACACA_site496]”, for which the “gcPBM binding intensity (ln)” value worked out at 10.1 ± 0.27.
The same measure for “ATATTCTTTTTATGTGGTACTAATTTTTTTTTTTTA [XGTACX_site3791]”: 8.66 ± 0.57; for “AAAAATAACATATAAACACACATATATATATATATA [CACACA_site3802]”: 9.825 ± 0.0071.
The same measure for “AAAAAAAAAAAAAAAAAAAAAAAAAAATATATATAT [CACACA_negctrl_site271]”: 8.74 ± 0.28; for “TCAAAGCACCCATACACACACATATATATATATATA [CACACA_site4317]”: 10.2 ± 0.18; for “ACTATATTTCTATAATGTACAAAAATAAATCATATG [XGTACX_site3337]”: 8.64 ± 0.39.
The same measure for “AAATAGGGAATTTATGCACACAGTTAAGGGGGAAAA [CACACA_site2071]”: 9.28 ± 0.26.
“AAGTAAAATAAGTATACACACATAAATATGTAAATA [CACACA_site6467]”: the “gcPBM binding intensity (ln)” value was found to be 9.29 ± 0.4.
In the case of “TTATTTATAAATATTAATTTTTTTTTTTTTTTTTTT [XGTACX_negctrl_site105]” it was 8.01 ± 0.5.
For “TGAAATGATATATAAACACACATATATATATATATA [CACACA_site3511]”, the “gcPBM binding intensity (ln)” value came out at 9.62 ± 0.25.
In the case of “ATATTATATTATATAACACACATTTTTCATAACACT [CACACA_site407]” it was 8.95 ± 0.34.
The same measure for “ATATATATATATGTTAGTACTTATATTGAAATGGTA [XGTACX_site1406]”: 9.05 ± 0.042; for “AAAAAAAAAAAAAAAACACACATAAAAATATAATAA [CACACA_site3855]”: 8.74 ± 0.63.
In the case of “ACAAGGAATATATAAGATAATTTTAAATATAACACG [CACACA_negctrl_site1734]” it was 8.73 ± 0.51; in that of “AAAAAAAAAAAAGAACGTACAAATTAATTTATAGAA [XGTACX_site5584]”, 8.73 ± 0.57.
In the case of “TTTTAAGTTTTTGAATGTACGTAATTTGTAAATTCT [XGTACX_site2448]”, the “gcPBM binding intensity (ln)” value amounted to 8.49 ± 0.47.
Take “GTATAATATGAACACACACACACACGCAAAAAAAAA [CACACA_site7036]”: the “gcPBM binding intensity (ln)” value came to 10.19 ± 0.064.
In the case of “TATGATTTTTATATATGTACGTATGGTGTTTTACAA [XGTACX_site6100]” it was 8.76 ± 0.41; in that of “AAAAAAACATAAAATACACACAACCTTAAGAATGTA [CACACA_site3293]”, 9.12 ± 0.38.
The same measure for “TATATACACCCACATACACACAAATAAAAAAACACC [CACACA_site3414]”: 9.64 ± 0.31; for “TTCATTTTTTAAGCATCACACACGAAAGAACAAAGT [CACACA_site1122]”: 8.98 ± 0.33; for “AAAAAAAGATTATACACACACATATATAAACATACA [CACACA_site4553]”: 9.54 ± 0.3.
In the case of “TATACAGGAATATTTTTACACACTAATAATTATAAA [CACACA_site8477]” it was 8.73 ± 0.5.
“TACACAGACGGACACACACACACACTAGAAAAAAAA [CACACA_site4435]”: the “gcPBM binding intensity (ln)” value is 10.1 ± 0.59.
The same measure for “AAGAACAGAACGTACACACACATATTTATATTTATA [CACACA_site7594]”: 9.55 ± 0.3.
For the sequence “AAAAAAGTAAAAAGTGCATGTAAAATATAAGTATCT [TGCATGCA_site55]”, the “gcPBM binding intensity (ln)” value was 9.18 ± 0.61.
In the case of “ACAAATAAATAAAAAACACACACAAATAAATAAATA [CACACA_site8708]” it was 9.57 ± 0.38; in that of “CGCGCACCCAGACACACACACACACCGATATATATA [CACACA_site8687]”, 10.1 ± 0.48.
“ATAAAAAGGAAACACACACACACACCCATATATATA [CACACA_site904]”: the “gcPBM binding intensity (ln)” value turned out to be 10.41 ± 0.042.
As to “AGTATACAGATATATACACACATATATATATATATA [CACACA_site4323]”, the “gcPBM binding intensity (ln)” value came to 9.935 ± 0.021.
The same measure for “GCATAAATCAAACACACACACATATATATATATATA [CACACA_site2422]”: 10.3 ± 0.15; for “ATACAGAAAAAAAACACACACACATAATATACATAC [CACACA_site1933]”: 9.84 ± 0.16; for “ATATATATTTAAAGATGTACATAATGAAATGGTTAT [XGTACX_site4706]”: 9.01 ± 0.47.
In the case of “AAAAAAAACAGACACACACACACATATACATACATA [CACACA_site2665]” it was 10.3 ± 0.17; in that of “TATACGCAGAAACACACACACATACACCCACATACA [CACACA_site1723]”, 10 ± 0.26.
In the case of “TATAAAGGTGAAATTTGTACATAGTCATTTTTTAAT [XGTACX_site4811]” it was 8.52 ± 0.42.
As to “TATAGATGTGGTTTATGTACATACTATAAAAAATCA [XGTACX_site1400]”, the “gcPBM binding intensity (ln)” value came to 8.7 ± 0.49.
In the case of “TTAATAACAAAATAAACACACATATATAAATACCCA [CACACA_site4960]” it was 9.11 ± 0.4.
As for “TTTCCCCCATATAATGAACACACACCCTCCTCATAA [CACACA_site8110]”, the “gcPBM binding intensity (ln)” value was found to be 9.84 ± 0.41.
